Bioassay records: PubChem BioAssay, National Center for Advancing Translational Sciences (NCATS)
Pol iota inh = blocks human DNA polymerase iota activity | Q9UNA4 | AID 588590 | 390,000 tested, 1% active | Pol iota fluorescent replication assay, 10 min | Potency, µM (titrated, usually from 115 µM), hits mostly inhibitors
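Pol iota at 10 nM preincubated 15 min with compounds at room temperature; reaction started with fluorescent substrate, 50 nM final. Fluorescence read kinetically at 0 and 10 min; buffer-only wells as negative control.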
FEN1 inhibitor = blocks human flap endonuclease 1; P39748; Recombinant FEN1 flap cleavage, fluorescence, 15 min; Potency, µM (highest dose often 114 µM), most hits filed as inhibitors; 390,000 tested, 0.35% active; also: nearly all actives have a fitted effect of over 65% in size
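With each library titrated from low to high concentration, compounds met 10 nM FEN1 for 15 min at room temperature before 50 nM substrate was added; readings at 0 and 15 min fed four-parameter Hill curve fits.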
PGK inhibitor = inhibitors of T. brucei phosphoglycerate kinase | 380,000 tested, 0.043% active | PGK/GAPDH coupled, Kinase-Glo luminescence, 60 min | P07378 | AID 602233 | Potency, µM (doses to about 57.5 µM), hits mostly inhibitors; also: nearly all actives have a fitted effect of over 60% in size
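Recombinant glycosomal PGK reaction used 1,3-bisphosphoglycerate generated in-well by GAPDH (100nM final) in 100mM TEA pH 7.6, 5mM MgCl2, 0.01% Tween-20. After 60 minutes at room temperature, ATP was read by Kinase-Glo Plus luminescence end-point.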
Pol beta inh = blocks human DNA polymerase beta activity | P06746 | Pol beta primer extension/strand displacement, fluorescence kinetic | Potency, µM (titrated, usually from 114 µM), actives largely listed as inhibitors | 340,000 tested, 1.3% active
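Pol beta (10 nM) and compounds were preincubated 15 min at room temperature, then 50 nM substrate (final) started primer extension/strand displacement. Reads were taken at 0 and 10 min; concentration-response data were fitted to a four-parameter Hill equation.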
POLH inh = blocks human DNA polymerase eta activity; Potency, µM (titrated, usually from 114 µM), hits mostly inhibitors; AID 588591; Q9Y253; 390,000 tested, 1.2% active; recombinant Pol eta, fluorescent DNA replication assay
Target sequence (Q9Y253 whole entry, looked up): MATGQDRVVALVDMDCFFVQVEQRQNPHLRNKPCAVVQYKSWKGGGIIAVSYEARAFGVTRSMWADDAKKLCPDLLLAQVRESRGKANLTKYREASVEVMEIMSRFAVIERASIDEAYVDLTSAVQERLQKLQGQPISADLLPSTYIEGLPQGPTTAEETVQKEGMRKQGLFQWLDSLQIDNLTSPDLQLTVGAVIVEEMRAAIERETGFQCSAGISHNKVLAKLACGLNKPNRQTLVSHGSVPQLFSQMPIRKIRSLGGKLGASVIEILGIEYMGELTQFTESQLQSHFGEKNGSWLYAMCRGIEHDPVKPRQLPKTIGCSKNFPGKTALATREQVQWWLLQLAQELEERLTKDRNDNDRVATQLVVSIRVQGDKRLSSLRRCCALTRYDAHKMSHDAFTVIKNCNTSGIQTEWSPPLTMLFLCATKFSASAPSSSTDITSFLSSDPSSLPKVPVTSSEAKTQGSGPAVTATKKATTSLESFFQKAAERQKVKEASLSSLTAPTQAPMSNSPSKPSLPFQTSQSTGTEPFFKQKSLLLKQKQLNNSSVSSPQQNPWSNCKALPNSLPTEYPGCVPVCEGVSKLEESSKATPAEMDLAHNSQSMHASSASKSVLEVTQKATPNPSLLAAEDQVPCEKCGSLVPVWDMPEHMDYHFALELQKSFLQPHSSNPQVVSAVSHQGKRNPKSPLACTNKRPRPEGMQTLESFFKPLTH
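Pol eta at 10 nM preincubated with compounds 15 min at room temperature; reaction started with fluorescent substrate (50 nM final) and read kinetically at 0 and 10 min.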
Pol kappa inh = DNA polymerase kappa (human) inhibition; Q9UBT6; purified Pol kappa, fluorescent DNA synthesis assay, 10 min; Potency, µM (top dose mostly 107 µM), hits mostly inhibitors; 400,000 tested, 0.53% active; AID 588579
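Kinetic fluorescence screen: compound preincubated 15 min RT with 10 nM enzyme; 50 nM substrate (final) initiates; reads at 0/10 min.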
Hits are given with their value; ! = a repeat was not active. Only some compounds are listed: those with a hit (about 2.4% of all), similar ones and a draw of the others. Calls follow the shape of the dose curve; as a rule, active = well fitted curve in the direction sought with a large enough effect; inconclusive = small, poorly fitted or top-dose-only effect, or another doubt; inactive = no such curve, though single readings can be large; an effect the other way counts as inactive or inconclusive.

Screening Cc1nc(SCC#N)c2c3c(sc2n1)CCC3 returned Pol iota inh inactive, FEN1 inhibitor inactive, PGK inhibitor inactive, Pol beta inh inactive, POLH inh inactive and Pol kappa inh inactive.
For Cc1ccc(CCNC(=O)c2sc3ncccc3c2-n2c(C)ccc2C)cc1 the results were Pol iota inh inactive, FEN1 inhibitor inactive, PGK inhibitor inactive, Pol beta inh inconclusive, POLH inh inactive and Pol kappa inh inactive.
O=C1[C@H](Cc2ccccc2)NC/C=C\C[C@@H](c2ccc(Cl)cc2)N1Cc1ccccc1 was read as Pol iota inh inactive, FEN1 inhibitor inactive and Pol kappa inh inactive.
Screening Nc1cc(-c2nn[nH]n2)ccc1F returned Pol iota inh inconclusive, FEN1 inhibitor inactive, PGK inhibitor inactive, Pol beta inh inactive, POLH inh 11µM and Pol kappa inh inconclusive.
`CC(/C=C1\SC(=S)N(NC(=O)c2ccc(C)cc2)C1=O)=C\c1ccccc1` gave Pol iota inh inactive, FEN1 inhibitor inactive, PGK inhibitor inactive, Pol beta inh inactive, POLH inh inactive and Pol kappa inh inactive.
For OC(Br)C(O)C(O)N1CCCc2ccccc21 (stereo unspecified) the results were Pol iota inh inactive, FEN1 inhibitor inconclusive and Pol kappa inh inactive.
`Cc1cccc(C(=O)Nc2sc3c(c2C(=O)N2CCCCC2)CCC(C)C3)c1` (stereo unspecified) gave Pol iota inh inactive, FEN1 inhibitor inactive, PGK inhibitor inactive, Pol beta inh inactive, POLH inh inactive and Pol kappa inh inactive.
For COC1=C(Nc2ccc(C)cc2)C(=O)c2ccccc2C1=O the results were Pol iota inh inconclusive, FEN1 inhibitor inactive, PGK inhibitor inactive, Pol beta inh inconclusive, POLH inh inactive and Pol kappa inh inactive.
For N#C/C(=C/c1ccco1)C(N)=S the results were Pol iota inh inconclusive, FEN1 inhibitor inactive, PGK inhibitor inactive, Pol beta inh 20µM, POLH inh inactive and Pol kappa inh inactive.
O=C(Cc1ccc(S(=O)(=O)N2CCCC2)s1)Nc1nc2c(s1)CCCC2 was read as Pol iota inh inconclusive, FEN1 inhibitor inactive, PGK inhibitor inactive, Pol beta inh inconclusive, POLH inh 18µM and Pol kappa inh inactive.
`COc1ccc(Br)cc1C1Nc2cccc3cccc(c23)N1` gave Pol iota inh inactive, FEN1 inhibitor inactive, PGK inhibitor inactive, Pol beta inh 79µM, POLH inh inactive and Pol kappa inh inactive.
`Cn1cc(/C=C/c2cc[n+](C)cc2)c2cc(Cl)ccc21` gave Pol iota inh inactive, FEN1 inhibitor 50.1µM, PGK inhibitor inactive, Pol beta inh inconclusive, POLH inh inactive and Pol kappa inh inactive.
Screening C1=CN2CC=Cc3cc(/C=C/c4ccnc5ccccc45)cc(c32)C1 returned Pol iota inh 79µM, FEN1 inhibitor inconclusive and Pol kappa inh inconclusive.
Screening COc1ccc(CNC(=O)Nc2cn(CC(C)C)c(=O)c3ccccc23)c(OC)c1 returned Pol iota inh 22µM, FEN1 inhibitor inconclusive, PGK inhibitor inactive, Pol beta inh inactive, POLH inh inactive and Pol kappa inh inactive.
`Cc1cccc(C(=O)Nc2nnc(S(=O)(=O)N3CCC(C)CC3)s2)c1` gave Pol iota inh inactive, FEN1 inhibitor inactive, PGK inhibitor inactive, Pol beta inh inactive, POLH inh 79µM! and Pol kappa inh inactive.
Screening O=C(CCC1CCCN(C(=O)c2ccc3cc[nH]c3c2)C1)N1CCN(c2ccccn2)CC1 (stereo unspecified) returned Pol iota inh inactive, FEN1 inhibitor inactive, PGK inhibitor inactive, Pol beta inh 39.8µM, POLH inh inactive and Pol kappa inh inactive.
Cc1cccc(Nc2nnc(-c3ccc(C)c(S(=O)(=O)NCC4CCCO4)c3)c3ccccc23)c1 (stereo unspecified) was read as Pol iota inh inactive, FEN1 inhibitor inactive, PGK inhibitor inactive, Pol beta inh inactive, POLH inh inactive and Pol kappa inh inactive.
Screening Nn1cnnc1N/N=C/c1ccc(F)cc1 returned Pol iota inh 16µM, FEN1 inhibitor inconclusive, PGK inhibitor inactive, Pol beta inh inactive, POLH inh inactive and Pol kappa inh inactive.
COc1cc(OC)c(/C=C/c2ccc3ccccc3[n+]2C)c(OC)c1 was read as Pol iota inh inconclusive, FEN1 inhibitor 25µM and Pol kappa inh inactive.
For CC(=O)c1cccc(NC(=O)Cc2cccs2)c1 the results were Pol iota inh inactive, FEN1 inhibitor inactive, PGK inhibitor inactive, Pol beta inh 32µM, POLH inh inconclusive and Pol kappa inh inconclusive.
`CC(=O)N1CCc2c(sc3c2c(=O)n(Cc2ccccc2)c(=O)n3Cc2ccccc2Cl)C1` gave Pol iota inh inactive, FEN1 inhibitor inactive, PGK inhibitor inactive, Pol beta inh inactive, POLH inh inactive and Pol kappa inh inactive.
CCN(Cc1ccccc1)C(=O)Nc1ccc2c(c1)N(C)C(=O)c1ccccc1S2 was read as Pol iota inh inactive, FEN1 inhibitor inactive, PGK inhibitor inactive, Pol beta inh inactive, POLH inh inactive and Pol kappa inh inactive.
`Cc1ccc(/C=C2\SC(=S)N(Cc3ccccc3)C2=O)o1` gave Pol iota inh inactive, FEN1 inhibitor inactive, PGK inhibitor inactive, Pol beta inh inactive, POLH inh inactive and Pol kappa inh inactive.
COc1cc(/C=C2\COC/C(=C\c3ccc(O)c(OC)c3)C2=O)ccc1O was read as Pol iota inh inconclusive, FEN1 inhibitor inconclusive, PGK inhibitor inactive, Pol beta inh inactive, POLH inh inconclusive and Pol kappa inh inactive.
COc1cc(NC(=O)C2CCN(S(=O)(=O)c3c(C)noc3/C=C/c3c(C)cc(C)cc3C)CC2)cc(OC)c1 was read as Pol iota inh inactive, FEN1 inhibitor inactive, PGK inhibitor inactive, Pol beta inh inactive, POLH inh inactive and Pol kappa inh inactive.
`COc1ccc(S(=O)(=O)N(Cc2ccccc2)c2ccccc2C(=O)Nc2ccccc2C(=O)NCc2ccco2)cc1` gave Pol iota inh inactive, FEN1 inhibitor inactive, PGK inhibitor inactive, Pol beta inh 89µM, POLH inh inactive and Pol kappa inh inactive.
For C1=Cc2ccccc2/C1=C\c1ccc2c(c1)OCO2 the results were Pol iota inh inactive, FEN1 inhibitor inactive and Pol kappa inh inactive.
`CCOc1ccc2cc(C3CC(c4ccco4)=NN3S(C)(=O)=O)c(=O)[nH]c2c1` (stereo unspecified) gave Pol iota inh 35.5µM, FEN1 inhibitor inactive, PGK inhibitor inactive, Pol beta inh inactive, POLH inh inconclusive and Pol kappa inh inactive.
Screening COc1ccc(C2Nc3ccccc3C(=O)N2c2ccccc2F)cc1COc1ccc(NC(C)=O)cc1 (stereo unspecified) returned Pol iota inh inactive, FEN1 inhibitor inactive and Pol kappa inh inactive.
For COc1ccc(-c2nn[nH]n2)cc1OC the results were Pol iota inh inactive, FEN1 inhibitor inactive, PGK inhibitor inactive, Pol beta inh inactive, POLH inh inactive and Pol kappa inh inactive.
